# High-throughput results deposited in PubChem BioAssay by National Center for Advancing Translational Sciences (NCATS).
# ALOX12 inh = ALOX12 (human) lipoxygenase inhibition. P18054. purified 12hLO, xylenol orange hydroperoxide absorbance. Potency, µM (series often up to 108 µM), for the others: at the top dose activity change, negative = inhibition, usual class: inhibitors. 580,000 compounds, 1.1% hits. AID 1671190; note: potency is the fitted concentration of half-maximal effect; % is set by controls: 0 for no effect and ±100 for the full control effect
#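 Hydroperoxide product was detected by ferrous iron/xylenol orange as the 573 to 405 nm absorbance ratio. Arachidonic acid at 40 uM (final) was turned over for 30 min at room temperature by 150 nM human 12hLO, pH 7.0 Hepes buffer, after 15 min compound preincubation.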
# Pol kappa inh = blocks human DNA polymerase kappa activity; Q9UBT6; purified Pol kappa, fluorescent DNA synthesis assay, 10 min; Potency, µM (highest dose often 107 µM), for inactives: top-dose activity, negative = inhibition, most hits filed as inhibitors; 400,000 compounds, 0.53% hits; note: potency is the fitted concentration of half-maximal effect; % is set by controls: 0 for no effect and ±100 for the full control effect
# Target sequence (Q9UBT6 whole entry, looked up): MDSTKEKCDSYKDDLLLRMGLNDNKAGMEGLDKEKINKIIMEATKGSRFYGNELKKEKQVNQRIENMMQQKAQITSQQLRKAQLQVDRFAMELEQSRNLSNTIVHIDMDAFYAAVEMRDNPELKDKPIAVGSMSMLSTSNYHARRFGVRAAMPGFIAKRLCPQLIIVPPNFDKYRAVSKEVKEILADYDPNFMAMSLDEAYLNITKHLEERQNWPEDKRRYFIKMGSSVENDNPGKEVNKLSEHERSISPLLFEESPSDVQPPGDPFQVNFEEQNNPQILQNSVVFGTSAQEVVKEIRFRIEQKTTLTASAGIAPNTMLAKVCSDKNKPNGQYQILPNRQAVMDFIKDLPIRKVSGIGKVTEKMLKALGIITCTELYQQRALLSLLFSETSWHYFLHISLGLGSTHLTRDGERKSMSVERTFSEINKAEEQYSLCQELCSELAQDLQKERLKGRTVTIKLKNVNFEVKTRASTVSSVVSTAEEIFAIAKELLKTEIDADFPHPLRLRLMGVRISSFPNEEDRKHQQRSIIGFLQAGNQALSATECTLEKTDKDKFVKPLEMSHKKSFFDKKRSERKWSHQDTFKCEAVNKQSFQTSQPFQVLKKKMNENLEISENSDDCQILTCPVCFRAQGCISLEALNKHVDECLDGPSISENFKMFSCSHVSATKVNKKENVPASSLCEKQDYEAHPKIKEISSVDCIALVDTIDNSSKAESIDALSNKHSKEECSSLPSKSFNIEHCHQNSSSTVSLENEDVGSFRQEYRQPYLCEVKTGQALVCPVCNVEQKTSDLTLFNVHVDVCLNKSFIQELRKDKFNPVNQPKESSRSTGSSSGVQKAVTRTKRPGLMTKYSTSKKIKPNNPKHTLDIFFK
#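 Readout: fluorescence, taken kinetically at 0 and 10 min. Conditions: 10 nM Pol kappa, 15 min RT compound preincubation, 50 nM substrate final. Controls: enzyme-free buffer wells.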
# POLI inh = blocks human DNA polymerase iota activity; Q9UNA4; Pol iota fluorescent replication assay, 10 min; Potency, µM (titrated, usually from 115 µM), inactives show top-dose activity, negative = inhibition, usual class: inhibitors; AID 588590; 390,000 compounds, 1% hits; note: potency is the fitted concentration of half-maximal effect
#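 Fluorescent replication assay read twice, at 0 min and 10 min after adding 50 nM (final) substrate. Enzyme (10 nM) and compounds were first incubated 15 min at room temperature; enzyme-free buffer wells were negative controls.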
# PI5P4K alpha inh = inhibitors of human PI5P4K alpha; P48426; AID 652105; max response, %; PI5P4Kalpha enzyme, ADP-Glo luminescence, 60 min; hits give low values; 330,000 compounds, 1.2% hits; active = max response of -50% or lower; inconclusive = between -30% and -50%; inactive = -30% or higher; note: value at the top dose of about 77 µM; % is set by controls: 0 for no effect and ±100 for the full control effect
#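 Quantitative HTS of the MLSMR library against PI5P4Kalpha with substrate. ATP added last at 5 microM final; room temperature, 60 minutes. Remaining ATP depleted, ADP converted and read as luminescence.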
# POLB inh = DNA polymerase beta (human) inhibition | P06746 | Pol beta primer extension/strand displacement, fluorescence kinetic | Potency, µM (highest dose often 114 µM), for the others: at the top dose activity change, negative = inhibition, most hits filed as inhibitors | 340,000 compounds, 1.3% hits; note: potency is the fitted concentration of half-maximal effect; % is set by controls: 0 for no effect and ±100 for the full control effect
#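 Pol beta (10 nM) and compounds were preincubated 15 min at room temperature, then 50 nM substrate (final) started primer extension/strand displacement. Reads were taken at 0 and 10 min; concentration-response data were fitted to a four-parameter Hill equation.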
# POLH inh = blocks human DNA polymerase eta activity | Q9Y253 | AID 588591 | recombinant Pol eta, fluorescent DNA replication assay | Potency, µM (highest dose often 114 µM), without a hit: top-dose activity change, negative = inhibition, most hits filed as inhibitors | 390,000 compounds, 1.2% hits; note: potency is the fitted concentration of half-maximal effect; % is set by controls: 0 for no effect and ±100 for the full control effect
#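 Pol eta at 10 nM preincubated with compounds 15 min at room temperature; reaction started with fluorescent substrate (50 nM final) and read kinetically at 0 and 10 min.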
# * hit, by the source's call; ? = inconclusive; / = no result given; ! = not confirmed by another sample; [ ] = another dose, or the depositor's remark. This is a sample that favours compounds with a hit; in the whole collection about 2.9% have one here. Unless noted, calls come from the whole dose curve; as a rule, active = well fitted inhibition curve with a large enough effect; inconclusive = small, poorly fitted or top-dose-only effect, or another doubt; inactive = no such curve, though single readings can be large or run the other way.
SMILES,ALOX12 inh,Pol kappa inh,POLI inh,PI5P4K alpha inh,POLB inh,POLH inh
O=C(O)c1cc2c(o1)CCC/C2=N\O,11.1%,-27.7%,0.6%[58.9 µM],/,89.1µM*,-9.9%
C/C(=N\NC(=S)NCCc1ccccc1)c1ccc(Cl)cc1,35.5µM*,-3.1%,6.7%,31.7,-1.5%,-14.0%
Cc1c(CCC(=O)Nc2nc3ccccc3[nH]2)c(=O)oc2cc(O)ccc12,-4.2%,/,/,/,/,/
COc1ccc2nc(NC(=O)c3nc(SCc4ccccc4F)ncc3Cl)sc2c1,?,?,8.4%,/,0.6%,-15.4%
O[C@@H]1CO[C@H]2[C@@H]1OC[C@@H]2n1nnnc1SC1CCCC1,63.1µM*,/,/,/,/,/
O=C(/C=C/Sc1ccccc1)c1ccc(Cl)cc1,0.5%,-2.6%,?,/,-1.8%,-7.3%
O=C1c2ccccc2NC(c2ccc(-c3ccc(F)cc3)o2)N1O (configuration not stated),39.8µM*,6.7%,10.2%,/,/,-5.1%
Cc1cc(O)c(C=O)c2c1C(=O)Oc1c(COC(=O)/C=C/C(=O)O)c(O)c(C(=O)O)c(C)c1O2,/,3.55µM*,/,/,/,/
CCOC(=O)N1CCN(C(=O)CSCc2nc(-c3ccccc3F)oc2C)CC1,?,-3.9%,89.1µM*,0.3,30.2%,-7.6%
CCCC(=O)NC(c1ccc(C)cc1)c1ccc2cccnc2c1O (configuration not stated),/,-20.8%,63.2%,-1.1,19.2%,-10.6%
Cc1ccc(NC(=O)Cc2n[nH]c(=O)c3ccccc23)cc1C,4.6%,/,/,/,/,/
O=C(O)c1ccc(-n2ncc3c2/C(=C\c2cccc([N+](=O)[O-])c2)CC3)cc1,?,-10.9%,?,-15.3,/,?
CC(C(=O)N(C)CC(=O)Nc1ccccc1C(F)(F)F)N1CCN(c2ccccc2Cl)CC1 (configuration not stated),-15.6%,/,/,/,/,/
CSc1nsc2nc(=O)c(/C=C3\C(C)=Nc4ccc(C)cc43)c(N)n12,0.0%,-15.2%,9.1%,-68.2*,-9.2%,?
c1ccc(Nc2c(-c3ccco3)nc3ccccn23)cc1,-11.4%,-5.2%,45.7%,-8.4,2.9%,-7.4%
Cc1ccc(O)c(N=CC2=C(O)c3ccccc3C2=O)c1,156.4%[57.4 µM],-25.4%,?,?,?,17.8µM*
COc1ccc(CN2CCc3nc(C(=O)Nc4ccccc4)oc3CC2)cc1,-2.5%[176 µM],/,/,/,/,/
O=C(Sc1nnc(-c2ccccc2)o1)N1c2ccccc2Sc2ccccc21,10µM*,-12.8%,17.3%,-7.2,-0.7%,-20.8%
COc1ccc(CC2NCCC3=CC(=O)CCC32)cc1O (configuration not stated),-4.9%,?,56.2µM*,/,/,0.7%
CS(=O)(=O)c1ccc2nc(NC(=O)c3ccc(=O)[nH]c3)sc2c1,0.3%,-17.1%,50.1µM*,-27.4,-21.3%,50.1µM*
Cc1cc(N/N=C/c2ccc([N+](=O)[O-])o2)nc2ccccc12,-15.1%,-27.9%,-3.4%,-14.6,-26.4%,-8.9%
CCc1ccc2cc(-c3ccc(C)c(C)c3)cn2c1,25.1µM*,/,/,/,/,/
O=C1CCNc2cc3ccccc3cc21,/,-16.7%,-13.8%,?,25.1µM*,?
O=C1C(C=Nc2ccccc2)=C(O)c2ccccc21,-1.2%,0.1%,19.5%,-10.6,40.9%,10.2%
NC(=O)c1ccc(Oc2ccc3ccc(=O)oc3c2)c([N+](=O)[O-])c1,?,?,?,?,?,28.2µM*
SMILES,ALOX12 inh,Pol kappa inh,POLI inh,PI5P4K alpha inh,POLB inh,POLH inh
O=C(CSc1nnc(C2CC2)n1C1CC1)c1ccc(F)c(F)c1,22.6%,-0.4%,6.3%,-9.1,/,1.4%
Cc1cc(-c2ccc(N=Nc3c(S(=O)(=O)O)cc4cc(S(=O)(=O)O)cc(N)c4c3O)c(C)c2)ccc1N=Nc1c(S(=O)(=O)O)cc2cc(S(=O)(=O)O)cc(N)c2c1O,/,0.891µM*,/,/,/,/
CC[n+]1c(/C=C/Nc2ccccc2)sc2ccccc21,?,-23.0%,?,2.3,-0.4%,-8.5%
COc1cc(/C=C/[N+](=O)[O-])ccc1OC(=O)c1cc2ccccc2oc1=O,?,-17.1%,?,-60.5*,-19.5%,?
O=C(NCCc1cccc(Cl)c1)NC1CC1,-7.2%,/,/,/,/,/
CN(C)c1ccc(NC(=O)c2cccc(N(C)C)c2)cc1,-39.9%,/,/,/,/,/
CCN(CC)CCCC(C)Nc1c2ccc(Cl)cc2nc2ccc(OC)cc12 (configuration not stated),0.0%,8.91µM*,7.94µM*,/,15.8µM*,?
COC(=O)c1ccc(CSc2n[nH]c(=S)s2)o1,15.8µM*,-1.2%,-12.6%,?,5.6%,-14.3%
Cc1cnc(C(=O)N(Cc2cccs2)C2CC2)cn1,26.2%,/,/,/,/,/
COc1ccc(NS(=O)(=O)c2ccc(NC(=S)NC(=O)c3cccnc3)cc2)nn1,?,-2.7%,43.3%,-5.0,-2.2%,-17.9%
CC(C)CNC(=O)c1cc(N2CCOCC2)cc2c1OCCN2C,-10.4%[176 µM],/,/,/,/,/
Cc1ccc(-c2nc(CC(=O)N(C)CC(=O)Nc3ccc(F)cc3)cs2)c(C)c1,-13.1%,/,/,/,/,/
Cc1ccc(C(Nc2ccccn2)c2ccc3cccnc3c2O)cc1 (configuration not stated),17.8µM*,-19.2%,37.4%,/,0.0%,-8.5%
Cc1ccc(NC(=O)COc2cccc(/C=C3\SC(=S)N(CCC(=O)O)C3=O)c2)cc1Cl,13.5%,79.4µM*,50.1µM*,0.6,?,44.7µM*
Cc1ccc(-c2ccc(CCC(=O)O)n2CC(=O)O)cc1,/,2.8%[60.1 µM],?,/,15.8µM*,25.1µM*
Cc1cccc(/C=N\N=C\c2cccc(C)c2)c1,12.6%,1.8%,132.8%,4.4,14.3%,-21.8%
O=[N+]([O-])c1ccc(-c2nc(NCc3ccccc3)c3ccccc3n2)cc1,-21.6%,-16.1%,45.9%,1.2,1.1%,79.4µM*
O=C(/C=C/c1ccc(O)c(O)c1)c1ccc(S(=O)(=O)N2CCCCCC2)cc1,22.4µM*,-36.3%,?,-64.4*,?,7.94µM*
O=C1CCCC2=C1C(c1ccc(Br)cc1)c1c([nH]c(=S)[nH]c1=O)N2 (configuration not stated),?,-30.5%,?,-74.8*,-21.2%,-10.3%
O=C(/C=C/c1ccccc1)NCc1ccco1,37.8%,-6.1%,29.6%,0.4,-1.8%,-12.4%
CCc1ccc(/C=C/C(=O)c2ccc(O)cc2)cc1,-0.4%,/,/,/,/,/
Cc1ccc2nc(-c3ccco3)c(Cc3ccccc3)n2c1,?,/,/,-16.5,/,/
COc1ccccc1N1CCN([C@@H]2[C@H](O)[C@H](CO)O[C@@H]2CNC(=O)c2cccc(F)c2)CC1,-16.2%,/,/,/,/,/
Cc1cc(C)cc(NC(=S)NCCSc2ccc(Cl)cc2)c1,?,-11.4%,46.8%,-7.2,11.6%,-13.3%
Clc1nssc1=Nc1ccccc1,/,5.7%,87.1%,-57.1*,-0.7%,14.5%
O=C(CSc1ccc(-c2nc3ccccc3[nH]2)cn1)N1CCN(C(=O)c2ccco2)CC1,?,50.1µM*,15.8µM*,/,?,?
Cc1cc(O)c2c(c1O)C(=O)[C@]13C(=C2O)C(=O)[C@@H]2[C@@H](O)[C@H]1[C@@H]1[C@H](O)[C@H]3C(=O)C3=C(O)c4c(O)cc(C)c(O)c4C(=O)[C@]312,?,3.55µM*,3.16µM*,-90.5*,/,5.62µM*
